The campaign covered roughly 200,000 compounds. About 18,000 (9%) were called active. This is one part of a sample in which actives are shown more often than they occur. A number with no mark means an inactive call. Rule as the data show it: active = inhibition above about 50%; inactive = the rest.

The nature of this assay: Leishmania major promastigote growth inhibition, primary screen (AID 1063).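 Also: promastigotes grown with compound for 44 hours at 28 °C.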 To be noted: Leishmania major promastigotes, resazurin fluorescence viability; at 10 µM; active compounds read high. (The colour change of resazurin is a common sign of viable cells or microbes.)
A word on the inhibition: it is the change of the read-out against control, counted positive when it falls. For `Cc1cccc(OCCC(=O)Nc2cc(S(=O)(=O)N3CCCCC3)ccc2N2CCOCC2)c1`, the inhibition was 22%. In the case of `COc1ccc(C)cc1Nc1nc(-c2c(C)[nH]c3ccccc23)cs1`, the inhibition is 97.8% (active). Next, `O=c1[nH]c(CN2CCOCC2)nc2cc(Cl)ccc12`: -9.96%; `O=C(Nc1ccccc1)Nc1ccccc1C(=O)NCc1ccco1`: 4.53%; `CCOC(=O)/C(=N\Nc1ccccc1Cl)N(C)C1CCS(=O)(=O)C1` (centres undefined): -1.23%.

Turning to `CCC(C)NCC(=O)Nc1ccc([N+](=O)[O-])cc1C(=O)Nc1ccccc1F` (centres undefined), the inhibition was 11.7%. Consider `N#C/C(=C(\O)C(F)(F)F)c1nnc2n1CCCCC2`, for which the inhibition is -2.09%. Next, `O=C(NC1CCc2ccccc21)C12CN(Cc3ccccc3)CC1C(c1cccc([N+](=O)[O-])c1)=NO2` (centres undefined): 58.3% (active); `CCC(CC)C(=O)Nc1ccc(S(=O)(=O)Nc2nccs2)cc1`: 6.97%.

Turning to `COC(=O)Cc1ccc(Oc2ncc(C(F)(F)F)cc2Cl)cc1`, the inhibition is -7.25%. Next, `Cc1cccc(C(=O)NCC(=O)OCC(=O)N2CC3(C)CC2CC(C)(C)C3)c1` (centres undefined): 43.9%; `O=C(O)Cc1sc(-c2ccccc2)nc1-c1cccs1`: -7.68%; `COCCN(CCOC)S(=O)(=O)c1ccc(/C(O)=C(\C#N)c2nc3ccccc3[nH]2)cc1`: 1.17%. In the case of `CN1CCN(Cc2nc3c(c(=O)n(C)c(=O)n3C)n2Cc2cccc3ccccc23)CC1` it was 58.8% (active); in that of `CCOC(=O)c1c(N)nn(C(=O)c2ccccc2)c1-c1ccccc1`, 1.03%; in that of `O=C(N/N=C/C=C/c1ccco1)c1cccs1`, -2.33%. Take `COc1ccc(/C=C(\NC(=O)c2ccc(OC)c(OC)c2)C(=O)NCCc2c[nH]c3ccccc23)cc1`: the inhibition is 16%. Take `Cc1ccc(NC(=O)CSc2nc(CSc3ccc(C)cc3)cc(=O)[nH]2)cc1`: the inhibition was -2.59%. As for `CNC(=S)N/N=C/c1ccc(N2CCOCC2)s1`, the inhibition was 90.2% (active). As to `CCCNS(=O)(=O)c1ccc(CCC(=O)N2CCCC2)cc1`, the inhibition is 1%. Next, `COCCSc1nnc(NC(=O)c2cc(OC)c(OC)cc2[N+](=O)[O-])s1`: -4.07%; `CC(=O)c1ccccc1NC(=O)CC1(CC(=O)O)CCCCC1`: 3.25%; `Cn1cccc1-c1nc2ccccc2n1C`: 6.87%.

In the case of `Cc1cc(C)nc(Nc2cc([N+](=O)[O-])ccc2C)n1`, the inhibition was 2.27%.

As to `CCc1ccccc1NC(=O)CN(C)C(=O)COc1ccc(C)nc1[N+](=O)[O-]`, the inhibition is 57.1% (active).

With `Cc1c(NC(=O)CSc2cccc3cccnc23)c(=O)n(-c2ccccc2)n1C`, the inhibition was 44.5%. In the case of `COc1ccc(C2CC(c3cccs3)=NN2C(=O)COC(=O)c2cc3ccccc3cc2O)cc1OC` (centres undefined) it was 58% (active); in that of `NC(=O)c1ccc(NC(=O)COC(=O)C(Cc2ccccc2)NC(=O)c2ccccc2)cc1` (centres undefined), 1.11%.

With `Cc1ccc(S(=O)(=O)NCCc2nnc3ccc(SCc4cccnc4)nn23)cc1`, the inhibition is -6.61%.

With `O=S1(=O)CC/C(=N\Nc2ccc(F)cc2)c2ccsc21`, the inhibition is -11.7%. Next, `CCC(=O)Nc1ccc(C(=O)N2CCN(C(=O)c3ccco3)CC2)cc1`: 0.95%; `Cc1nnc(SCC(=O)N2CCN(c3ccccc3)CC2)n1-c1ccccc1`: 5.01%; `O=C(NCC1CCCCC1)c1cc(S(=O)(=O)N2CCCCC2)ccc1N1CCOCC1`: 7.99%.

Take `CC1(C)Cc2c(C#N)c(SCc3nc4ccccc4[nH]3)nc(N3CCOCC3)c2CO1`: the inhibition was 34.1%.

Take `Cc1ccccc1CSCCNC(=O)c1ccc(Cl)c(S(=O)(=O)N2CCOCC2)c1`: the inhibition is 25.1%. In the case of `CCN(CC)S(=O)(=O)c1ccc2[nH]cc(C(=O)NCCc3ccccc3)c(=O)c2c1` it was 7.93%; in that of `CCOC(=O)C1=C(C)N=C2c3ccccc3C(=O)C2C1c1ccc(Br)cc1` (centres undefined), 99.4% (active); in that of `O=C(Nc1ccc(S(=O)(=O)N2CCCCC2)cc1)c1cnccn1`, -3.44%. In the case of `Cn1cccc1C(C#N)c1ccccc1C#N` (centres undefined) it was 4.16%.

Consider `Cc1ccc(NC(=S)N(CCN(C)C)Cc2cccs2)cc1C`, for which the inhibition is 23.8%. In the case of `NC(=O)c1ccc(CN2CCC(Cc3ccccc3)CC2)cc1` it was 86.9% (active); in that of `O=C(CSc1nnc(-c2cccs2)n1Cc1ccccc1)N1CCc2ccccc2C1`, 83.6% (active); in that of `CN(C)CCn1c(=S)[nH]c2ccc(Cl)cc2c1=O`, 1.3%. As to `O=C(NCc1cccnc1)c1nc(-c2cccs2)no1`, the inhibition is 4.89%. In the case of `COc1ccc(CNC(=O)COC(=O)/C=C/c2ccc(S(=O)(=O)N3CCOCC3)cc2)cc1` it was 2.59%.

Take `COc1cccc(NC(=O)CN(C)CC(=O)Nc2ccc3c(c2)CCC3)c1`: the inhibition was 2.96%.

Consider `CCN(c1ccccc1)S(=O)(=O)c1ccc(N)cc1`, for which the inhibition is -4.44%. With `COc1cccc(/C=N\NC(=O)C2=NNC(=O)C2C)c1O` (centres undefined), the inhibition was -7.2%. In the case of `COC(=O)CN1C(=S)N(c2ccccc2)C(=O)C1CC(=O)Nc1ccc(Cl)cc1` (centres undefined), the inhibition is 50.4% (active). Next, `COc1cc(CN(C)Cc2nc3cc(C(F)(F)F)ccc3c(=O)[nH]2)ccc1OC(F)F`: 8.36%.

Take `CONc1nc2nonc2nc1NOC`: the inhibition was -1.47%. Next, `CCCCOC(=O)CCCc1ccc([N+](=O)[O-])cc1[N+](=O)[O-]`: 0.48%; `COc1cccc(CC(=O)N2CCCC(CCC(=O)N3CCN(c4ccccn4)CC3)C2)c1` (centres undefined): 8.58%; `S=C(NCc1cccnc1)Nc1ccc(Cl)cc1Cl`: 10.6%.

Turning to `Cc1cc(C)nc(N/N=C/c2c(C)oc3ccccc23)n1`, the inhibition is 3.92%. In the case of `CN(C)c1nccc(NCc2ccccc2)c1C#N` it was -3.1%; in that of `COc1cc(CC(=O)N/N=C/c2ccccc2)c([N+](=O)[O-])cc1OC`, -0.35%; in that of `Cc1ccc(CN(N=Nc2nonc2N)c2nonc2N)c(C)c1`, 88.8% (active). Next, `CCOC(=O)c1cc2c(n(-c3ccc(C)cc3)c1=O)CCCC2=O`: 15.4%; `Cc1cccc(C(=O)Nc2nnc(Cc3c[nH]c4ccccc34)s2)c1`: 19.2%.

Take `N#Cc1ccc(OCc2nnc(-c3ccc([N+](=O)[O-])cc3)o2)cc1`: the inhibition was -3.9%.

For `Nc1nonc1-n1nnc(C(=O)N/N=C/c2cc(Br)ccc2O)c1CSC1=NCCS1`, the inhibition was 50.8% (active). `CC(C)CCC(C)NC(=O)c1ccc2nccnc2c1` (centres undefined): the inhibition was 11.2%.

For the compound `CCN(CCCNC(=O)CCn1c(=O)[nH]c2ccsc2c1=O)c1ccccc1`, the inhibition was -5.73%. For `CCn1c(SCc2ccccc2)nc2c(c1=O)SCC2`, the inhibition is -0.56%. Consider `N#CC1=C(N)Oc2[nH]c(=S)[nH]c(=O)c2C12C(=O)Nc1ccccc12` (centres undefined), for which the inhibition was -9.87%.

`CC(C)Cc1nn2c(=O)cc(O)nc2s1`: the inhibition is 54.9% (active).

For the compound `CCN(CC)CCCSc1nc2ccccc2s1`, the inhibition is 70.2% (active). Take `COc1cc(C(=O)Nc2cc(C(F)(F)F)ccc2-n2cncn2)cc(OC)c1OC`: the inhibition was 15.4%. Next, `Cc1cc(C(F)F)n2nc(C(=O)Nc3ccc(S(=O)(=O)NC45CC6CC(CC(C6)C4)C5)cc3)nc2n1`: 99% (active); `O=C(Nc1cccnc1)c1ccc(Cl)cc1[N+](=O)[O-]`: 2.3%; `O=C(NCc1ccccc1Cl)C1CCCO1` (centres undefined): -3.01%. As to `O=C(N/N=C/c1ccc([N+](=O)[O-])cc1)c1c[nH]c2ccccc12`, the inhibition was 2.8%.

Regarding `O=C(COc1ccc(-c2ccccc2)cc1)NN=C1CCCC1`, the inhibition was -3.72%. Take `CSc1nc2nc(-c3cccc(C(F)(F)F)c3)ccn2n1`: the inhibition was -7.55%. As to `COC(=O)CSc1ccc2nnc(CCNS(=O)(=O)c3ccc(C)cc3)n2n1`, the inhibition was 2.97%. In the case of `COc1ccc(OCC(=O)N2CCN(C(=O)COc3ccccc3)CC2)cc1`, the inhibition was -5.93%. In the case of `Cc1ccc(-n2c(N)c(C(=O)N3CCOCC3)sc2=S)c(C)c1` it was 6.62%; in that of `CC(C)C(NC(=O)c1ccc(Cl)cc1)C(=O)O` (centres undefined), 27.4%.

On to `O=C(CSc1nc2ccccc2[nH]1)N/N=C/C=C\c1ccccc1[N+](=O)[O-]`, for which the inhibition is 40.1%. In the case of `O=C(Nc1ccccc1)c1ccc2c(c1)OCO2` it was -3.43%; in that of `CCN(CCn1cccn1)C(=O)CC1C(=O)NCCN1Cc1cccc(OC)c1OC` (centres undefined), 5.31%; in that of `Cc1ccc2c(c1)C1CN(C)CCC1N2C(=S)Nc1ccc(OC(F)F)cc1` (centres undefined), 34.5%.

Consider `COc1ccc(OCC(=O)NNC(=O)c2cccc(C)c2)cc1`, for which the inhibition was -6.27%. Next, `O=C(CN(CC1CCCO1)C(=O)CNS(=O)(=O)c1ccc(F)cc1)NCc1ccco1` (centres undefined): -10%; `Cc1cccn2c(CN(C)C3CCCc4ccccc43)c(C(=O)N3CCOCC3)nc12` (centres undefined): 7.87%. In the case of `CCOc1ccc(Nc2oc(Cc3ccccc3)nc2C#N)cc1`, the inhibition was 99.7% (active).

Consider `CCCCC(O)(CCCC)C(=O)NN(C(=O)CCl)c1ccccc1`, for which the inhibition is 54.5% (active). In the case of `CC1=NNC(=O)C1CCC(=O)N/N=C\c1cccc(Cl)c1` (centres undefined) it was 0.75%; in that of `CC(=O)Oc1ccc(C(=O)Nc2nccs2)cc1`, -7.34%; in that of `COc1ccc(Cc2nnc(SCC(=O)c3cccc([N+](=O)[O-])c3)n2C)cc1`, 7.37%. In the case of `COc1ccc(CCNC(=O)CSc2nc(-c3ccc(OC)c(OC)c3)ccc2C#N)cc1` it was 27.6%; in that of `CS(=O)(=O)Nc1cccc(C2=NN(S(=O)(=O)c3ccccc3)C(c3cccs3)C2)c1` (centres undefined), 90.1% (active).

On to `COc1ccccc1NC(=O)C1=C(C)NC(=O)NC1c1ccc(C)s1` (centres undefined), for which the inhibition is 5.44%.

The record behind these values is PubChem BioAssay AID1063 (University of Pittsburgh Molecular Library Screening Center, 2008).
